# Screening results: PubChem BioAssay, National Center for Advancing Translational Sciences (NCATS)
# Shown are actives, neighbours in structure and some others; about 7.3% of the full set was active somewhere.
# Rab9 prom act: activates the Rab9 promoter | Huh7 Rab9 promoter-luciferase reporter, luminescence, 24 h | Potency, µM (titrated, usually from 9.22 µM), inactives show top-dose activation, negative = inhibition, hits mostly activators | 320,000 tested, 2.8% active | AID 485297; note: % of control where 0% means no effect; nearly all actives have a fitted effect of over 60% in size
#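 Rab9 promoter-driven luciferase in stably transfected Huh7 cells; 1500 cells/well rested 2 h, exposed to compound in DMSO for 24 h at 37 °C, 5% CO2. Luminescence read 10 min after adding luciferase reagent at ambient temperature.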
# Luc counter: counter-screen: inhibitors of Kinase-Glo firefly luciferase | Q27757 | Kinase-Glo luciferase, ATP luminescence, 8 min | Potency, µM (titrated, usually from 38.3 µM), inactives show at the top dose activity change, negative = inhibition, usual class: inhibitors | 200,000 tested, 0.28% active | AID 1379; note: % is set by controls: 0 for no effect and ±100 for the full control effect; nearly all actives have a fitted effect of over 60% in size
#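 Kinase-Glo luciferase light output from ATP and luciferin was measured with 10 uM ATP, within the enzyme's linear range. Buffer: 50 mM imidazole pH 7.2, 50 mM KCl, 7 mM MgCl2, 0.01% Tween 20, 0.05% BSA; luminescence read after 8 min at ambient temperature.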
# FLuc modulator: counter-screen for miR-21 project: firefly luciferase inhibitors or activators; purified FLuc, Km substrates, luminescence inhibition; 360,000 tested, 6.9% active; Potency, µM (doses to about 57.5 µM), inactives show at the top dose activity change, negative = inhibition, most hits filed as inhibitors;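 note: plate controls were vehicle for no effect and reference inhibitor for full effect; nearly all actives have a fitted effect of over 55% in size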
# Target sequence (P08659 whole entry, looked up): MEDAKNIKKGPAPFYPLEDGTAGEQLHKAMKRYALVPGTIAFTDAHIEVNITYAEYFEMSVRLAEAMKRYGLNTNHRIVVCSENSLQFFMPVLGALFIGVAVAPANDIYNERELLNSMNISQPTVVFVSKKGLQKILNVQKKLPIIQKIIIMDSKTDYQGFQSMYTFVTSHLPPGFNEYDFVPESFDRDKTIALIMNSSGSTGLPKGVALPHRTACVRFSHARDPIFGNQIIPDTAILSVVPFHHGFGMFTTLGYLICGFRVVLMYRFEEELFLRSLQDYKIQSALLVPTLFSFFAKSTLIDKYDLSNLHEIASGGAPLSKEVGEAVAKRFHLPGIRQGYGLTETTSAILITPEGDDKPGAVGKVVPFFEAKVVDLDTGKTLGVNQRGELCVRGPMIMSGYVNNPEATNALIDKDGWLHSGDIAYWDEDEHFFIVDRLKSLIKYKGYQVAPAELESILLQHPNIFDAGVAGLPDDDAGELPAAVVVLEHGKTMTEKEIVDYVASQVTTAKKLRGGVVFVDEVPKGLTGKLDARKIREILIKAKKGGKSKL
#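 Purified P. pyralis luciferase, 10 nM final, with Km-level 10 uM D-luciferin and 10 uM ATP in 50 mM Tris acetate pH 7.5, 10 mM Mg acetate, 0.01% Tween-20, 0.05% BSA; 6-point qHTS titration about 60 µM downward; luminescence read.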
# SMN2 splice up: enhancers of SMN2 splice variant expression | HEK293 SMN2-luciferase splicing reporter, luminescence, 30-36 h | Potency, µM (top dose mostly 46.1 µM), for the others: top-dose activity change, positive = activation, most hits filed as activators | 210,000 tested, 2.8% active; note: % of control where 0% means no effect; nearly all actives have a fitted effect of over 55% in size
#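 qHTS luciferase splicing reporter: luminescence rises when SMN2 exon 7 is included in transfected HEK293 cells. Compound exposure lasted 30-36 h at 37C, with 4.5 mM final sodium butyrate as control, followed by a ONE-Glo read.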
# NPC1 promoter act: activators of NPC1 promoter; Huh7 NPC1 promoter luciferase reporter, 24 h; Potency, µM (series often up to 9.22 µM), for inactives: at the top dose activation, usual class: activators; 320,000 tested, 2.4% active; note: % of control where 0% means no effect; nearly all actives have a fitted effect of over 60% in size
#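 NPC1 promoter–luciferase Huh7 cells; 24 h compound; luminescence.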
# * hit, by the source's call; ? = inconclusive; nt = no result shown; [ ] = another dose, or the depositor's remark. Calls come from the whole dose curve; as a rule, active = well fitted curve in the direction sought with a large enough effect; inconclusive = small, poorly fitted or top-dose-only effect, or another doubt; inactive = no such curve, though single readings can be large; an effect the other way counts as inactive or inconclusive. Potency is the fitted concentration of half-maximal effect.
SMILES,Rab9 prom act,Luc counter,FLuc modulator,SMN2 splice up,NPC1 promoter act
C=CCn1c(-c2ccc(Cl)cc2)c[nH]c1=S,-10.5%,-4.4%,?,-21.2%,-3.8%
Cc1cccc(C(=O)N2CCCCCC2)c1,8.4%,-1.0%,-1.7%,-10.0%,1.8%
CCOc1ccccc1NC(=O)c1cc(-c2cc(OC)c(OC)c(OC)c2)nc2ccccc12,9.3%,nt,-0.2%,nt,-2.5%
Cc1nc(-c2cccc(NC(=O)Cc3ccccc3)c2)cs1,3.8%,-1.7%,?,2.9%,-1.8%
CS(=O)(=O)N(Cc1ccc(Cl)cc1)c1ccc(C(=O)NCCSc2ccccn2)cc1,3.5%,1.3%,1.8%,-3.2%[1.84 µM],0.5%
Cc1nn(CCCC(=O)Nc2cccc(F)c2)c(=O)c2c1sc1ccccc12,nt,nt,15.1µM*,nt,nt
Cn1cccc1/C=C1\SC(=Nc2ccc(O)cc2)NC1=O,-6.2%,nt,?,nt,22.8%
Cc1ccc(S(=O)(=O)N2CCN(C(=O)CC(C)C)CC2)cc1,1.12µM*,-6.6%,15.1µM*,nt,3.98µM*
CCOc1ccc(NC(=O)Nc2ccc3nsnc3c2)cc1,29.8%,1.2%,?,19.6%,12.8%
CCc1nc2ccc(C(=O)NCCc3ccc(SC)cc3)cc2nc1CC,nt,nt,0.5%,nt,nt
NC(=O)c1cc(-c2ccccc2)sc1NC(=O)CN1CCCCC1,-2.7%,1.0%,19µM*,-2.6%,0.2%
CN(C)c1ccc(NC(=O)c2ccc3nsnc3c2)cc1,3.16µM*,-3.7%,5.36µM*,22.4µM*,?
COC(=O)N/N=C(\C)c1ccc(Br)cc1,24.8%,13.9%,?,-33.8%,3.3%
CC(C)(C)c1ccc(OCc2cc(=O)n3c4c(sc3n2)CCCC4)cc1,nt,nt,-1.7%,-4.8%,nt
CCc1ccc(NC(=O)c2ccc(Cn3nc(N4CCN(c5ccccc5)CC4)ccc3=O)o2)cc1,nt,nt,-18.9%,nt,nt
Cc1cc(C)c2sc(NC(=O)c3ccc([N+](=O)[O-])o3)nc2c1,9.6%,nt,13.5µM*,nt,0.1%
COc1nc(Nc2ccc(C(C)C)cc2)nc(OC)n1,19.6%,-4.4%,?,?,24.7%
CCOC(=O)c1cc2ccc3ccccc3c2s1,?,-1.2%,5.36µM*,?,?
COc1ccc(-c2c(C)nc3c(-c4ccccn4)cnn3c2N)cc1,0.316µM*,nt,0.536µM*,nt,0.316µM*
COc1ccc(C(=O)CN2C(=O)c3ccccc3C2=O)c(OC)c1,?,nt,15.1µM*,nt,23.6%
CC(=O)c1cccc(NC(=O)c2cc(-c3ccc4c(c3)OCCO4)on2)c1,nt,nt,0.151µM*,nt,nt
O=C(COC(=O)CC1CCCC1)Nc1cc2c(cc1Cl)C(=O)c1ccccc1C2=O,6.31µM*,0.1%,13.5µM*,?,3.55µM*
OCc1nc2ccccc2n1CCCOc1ccc(Br)cc1,nt,3.2%,10.7µM*,-9.0%,nt
COc1ccc(C(=O)Nc2cc(C)on2)c(OC)c1,3.16µM*,nt,10.7µM*,nt,3.16µM*
COc1ccc(-c2[nH]ncc2-c2ccc3c(c2)OCCO3)c(O)c1,nt,-3.6%,-3.6%,-18.6%,nt
SMILES,Rab9 prom act,Luc counter,FLuc modulator,SMN2 splice up,NPC1 promoter act
O=C(c1scc2c1CCCC2)N1CCCCC1,-4.4%,-5.4%,1.4%,-5.2%,-0.3%
COc1cccc(C(=O)Nc2ccc3c(c2)CCCN3C(=O)c2cccs2)c1OC,14.2%,nt,9.53µM*,nt,4.7%
COc1cc(CNc2ccc(N3CCCC3)cc2)cc(Cl)c1OC,13.8%,-8.9%,9.53µM*,-37.0%,1.1%
CCc1nn(CC(=O)NCCN(CC(C)C)CC(C)C)c(=O)c2cc3sc(C)cc3n12,nt,nt,-5.5%,-1.9%,nt
Cc1c(-c2nsc(NC(=O)c3ccccc3)n2)nnn1-c1ccc(C(F)(F)F)c(Cl)c1,nt,nt,-0.8%,4.4%,nt
O=C(NCCn1cc(SCC(=O)N2CCOCC2)c2ccccc21)c1ccccc1,16.8%,-0.6%,-12.3%,-1.8%,14.3%
CC(C)(C)OC(=O)N1CCC(c2c(C(=O)NCCN3CCc4ccccc4C3)cnn2-c2ccc(F)cc2)CC1,nt,nt,-1.7%,nt,nt
CCCCOc1ccc(CSc2nnc(C)n2N)cc1[N+](=O)[O-],26.3%,-20.0%,7.57µM*,nt,19.5%
Cc1ccc(S(=O)Cc2nc(-c3ccc(C(=O)NC(C)c4ccccc4)cc3)oc2C)cc1 (centres undefined),nt,nt,-6.0%,nt,nt
O=C(c1ccccc1)c1ccc2c(c1)OCCOCCOCCOCCO2,-3.5%,nt,-5.1%,nt,6.6%
O=C1Nc2ccccc2/C1=N\N=C\c1ccc(O)c(O)c1,-15.3%,nt,23.9µM*,nt,-5.3%
COc1ccc(NC(=O)Nc2ccccc2F)c(C)c1,?,5.3%,-9.3%,nt,24.0%
COc1ccc2nc(SCC(=O)/C(C#N)=C(\C)N)[nH]c2c1,0.631µM*,nt,8.49µM*,nt,1.12µM*
Cc1csc(NC(=O)c2ccc(Cl)cc2[N+](=O)[O-])n1,4.47µM*,-3.6%,26.9µM*,11.2µM*,?
O=C(Nc1ccc(Cl)cc1Cl)c1ccc2c(c1)OCCO2,0.316µM*,nt,0.301µM*,nt,0.398µM*
O=C(/C=C/c1ccc2c(c1)OCO2)Nc1nc(-c2ccccc2)cs1,-2.4%,0.5%,3.01µM*,-61.7%,-3.6%
Cc1nc2sc3c(c2c(=N)n1N)CCCC3,-10.0%,0.7%,-4.0%,-6.7%,-7.6%
COc1ccc(CC(=O)NCCc2sc(-c3ccc(Cl)cc3)nc2C)cc1OC,nt,nt,-13.4%,nt,nt
COc1cc(/C=N/N=C2/C(=O)Nc3ccccc32)ccc1O,-0.7%,-14.4%,6.75µM*,-10.1%[1.84 µM],21.0%
COCCn1c(=O)[nH]c2cc(C(=O)Nc3nnc(C)s3)ccc21,?,nt,13.5µM*,nt,27.1%
CNc1ccc(Br)cc(C(=O)/C=C/c2ccc(OC)cc2OC)c1=O,4.0%,-9.3%,12µM*,-68.4%,3.5%
COc1ccccc1CNC(=O)C(=O)NCC(c1cccnc1)N1CCN(c2ccccc2)CC1 (centres undefined),nt,nt,-15.6%,nt,nt
NC(=O)c1sc2nc3c(cc2c1N)CCCCCC3,?,nt,19µM*,nt,2.51µM*
CCOc1ccc(Nc2c(S(=O)(=O)c3ccccc3)cnc3ccc(CC)cc23)cc1,nt,nt,12.7%,-37.9%,nt
Cn1/c(=N/NC(=O)c2ccccc2Br)sc2ccccc21,3.98µM*,-5.0%,15.1µM*,?,?
O=S(=O)(Nc1ccc(N=Nc2ccccc2)cc1)c1ccccc1,-3.8%,4.7%,-8.7%,5.1%,-3.0%
COc1ccc(/C=N/S(=O)(=O)c2cccs2)cc1,-1.8%,-6.2%,-0.7%,-12.4%,-0.2%
O=C(Nc1ccc(N2CCCCC2)cc1)c1ccccc1,0.282µM*,?,1.9µM*,1.41µM*,0.398µM*
COc1ccc2cc(CNc3ccc(OC)c(OC)c3)c(=O)n(CC(=O)Nc3ccc(C)cc3)c2c1,nt,nt,2.9%,nt,nt
CN(C)c1cc[n+](CC(=O)Nc2ccccc2C(F)(F)F)cc1,-1.7%,nt,-1.8%,nt,-1.2%
